Compound activity from PubChem BioAssay.
A549 tox: Nrf2 qHTS screen for inhibitors: counterscreen for cytotoxicity; Potency, µM (titrated, usually from 46 µM), actives largely listed as inhibitors; 390,000 compounds, 0.16% hits; A549 ARE-Fluc cells, CellTiter-Fluor viability, 18-24 h; AID 504648, 2011
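A549 ARE-Fluc cells in 5% FBS OPTI-MEM, 5000 cells/well, rested 2 h then exposed to compounds in concentration-response for 18-24 h at 37 °C. Viability by CellTiter-Fluor fluorescence (Ex 405/Em 525) after 30 min; luciferase luminescence (BugLite, 15 min, RT) read afterwards.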
HepG2 viability: qHTS for Inhibitors of TGF-b: Cytotox Counterscreen. HepG2 CAGA-GFP viability, ATP luminescence, 18 h. Potency, µM (series often up to 46.1 µM), hits mostly cytotoxic. 410,000 compounds, 0.76% hits. AID 588856, 2011
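HepG2 CAGA-GFP cells (1000/well, DMEM with 1% FBS) received compound, then TGF-beta at 500 pg/mL final, and were incubated 18 hours at 37 degrees C. Viability was read by CellTiter-Glo luminescence. Media-only wells were set as complete cell-killing and DMSO as no toxicity.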
ATXN viability: Viability Counterscreen for Primary qHTS for Inhibitors of ATXN expression; Potency, µM (highest dose often 56.7 µM), most hits filed as cytotoxic; 400,000 compounds, 0.49% hits; S2 cells (HEK-293 line with an ATXN2-luciferase reporter) viability, CellTiter-Fluor protease fluorescence, 24 h; note: nearly all actives have a fitted effect of over 40% in size
ATXN2 expr inh: Primary qHTS for Inhibitors of ATXN expression; HEK-293 ATXN2-luciferase reporter, luminescence, 24 h; Potency, µM (highest dose often 57 µM), actives largely listed as inhibitors; 360,000 compounds, 0.72% hits; note: nearly all actives have a fitted effect of over 55% in size
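ATXN2-luciferase reporter cells (luciferase flanked by upstream and downstream ATXN2 gene portions) were treated 24 h at 37 °C with compounds at up to 57 uM. SteadyGlo luminescence gave expression; GF-AFC fluorescence gave viability.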
TGFb inhibitor: qHTS for Inhibitors of TGF-b. Potency, µM (titrated, usually from 46.1 µM), hits mostly inhibitors. HepG2 CAGA-GFP TGF-b/SMAD3 reporter, GFP fluorescence, 18 h; TGF-beta stimulated, 500 pg/mL final. 410,000 compounds, 1.2% hits; note: nearly all actives have a fitted effect of over 65% in size
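Per well, imaged GFP fluorescence of HEPG2 CAGA-GFP cells gives the signal; cells get compound, then TGF-beta (500 pg/mL final), 18 h at 37 degrees C; %Activity versus -TGF-beta and +DMSO controls.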
Nrf2 inh: Nrf2 qHTS screen for inhibitors; 360,000 compounds, 2.1% hits; A549 ARE-Fluc reporter, luciferase luminescence, 18-24 h; Potency, µM (top dose mostly 46 µM), actives largely listed as inhibitors; AID 504444, 2011; note: nearly all actives have a fitted effect of over 60% in size
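Quantitative HTS in A549 cells stably bearing an antioxidant response element-firefly luciferase construct. Inhibition of Nrf2-driven transcription was scored by luminescence after 18-24 h of compound exposure at 37 °C.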
Each line names hits and unclear results; the compound was inactive in the other large screens; ! = a repeat was not active. Hits are enriched below; roughly 3.8% of the tested compounds scored in any of these assays. Calls come from the whole dose curve; as a rule, active = well fitted curve in the direction sought with a large enough effect; inconclusive = small, poorly fitted or top-dose-only effect, or another doubt; inactive = no such curve, though single readings can be large; an effect the other way counts as inactive or inconclusive.

CCCn1c(=O)n(C)c(=O)c2c(SCC(=O)Nc3cc(C)on3)nc(C(C)(C)C)nc21	A549 tox inconclusive, ATXN viability inconclusive, TGFb inhibitor 18µM, Nrf2 inh inconclusive
Cc1nnsc1C(=O)NC1CCCc2c1cnn2-c1ccccc1F (centres undefined)	Nrf2 inh 2.1µM
Clc1ccccc1OCc1nnc(-c2ccccc2Br)o1	Nrf2 inh inconclusive
CCC1(c2ccccc2)CN(C)C1=O (centres undefined)	none (no result: A549 tox, ATXN2 expr inh, Nrf2 inh)
Cc1cccc(OCC(=O)Nc2ccc(OCc3cc(=O)n4cc(C)ccc4n3)cc2)c1	none (no result: ATXN viability, ATXN2 expr inh, Nrf2 inh)
Cn1c(=O)n(C)c2cc(NC(=O)COc3ccc(Cl)cc3)ccc21	Nrf2 inh 16µM
O=[N+]([O-])c1ccc(C=Nc2cccc3ccccc23)s1	HepG2 viability 25µM, ATXN viability inconclusive, TGFb inhibitor 16µM
CCC[C@H](NC(=O)C(C#N)=Cc1cccc(Br)n1)c1ccccc1	ATXN2 expr inh 10.9µM (no result: A549 tox, HepG2 viability, ATXN viability, TGFb inhibitor, Nrf2 inh)
O=C(NC1CCS(=O)(=O)C1)c1cccc(Cl)c1 (centres undefined)	none
COC(=O)c1[nH]c2ccc(Br)cc2c1NC(=O)CN1CCN(C2CCCCC2)CC1	A549 tox inconclusive, ATXN viability 35µM, ATXN2 expr inh 18µM, TGFb inhibitor inconclusive
C=CCNc1nc(NCCOC)c2sc(-c3ccccc3)cc2n1	ATXN viability inconclusive, ATXN2 expr inh inconclusive, TGFb inhibitor inconclusive (no result: A549 tox, Nrf2 inh)
COC(=O)Nc1ccc(S(=O)(=O)N2CCCC(C(=O)N3CCCCC3)C2)cc1 (centres undefined)	Nrf2 inh 16.4µM
CCOC(=O)[C@]12CCC=C1N(CCC1=CCCCC1)C(=O)[C@H](CC(=O)NCCCCc1ccccc1)C2	ATXN viability inconclusive (no result: A549 tox, HepG2 viability, TGFb inhibitor, Nrf2 inh)
COc1ccc(OC)c(Cc2nnc(CCC(=O)NC3C4CC5CC(C4)CC3C5)o2)c1 (centres undefined)	none
C[C@H](CO)N1C[C@H](C)[C@@H](CN(C)S(=O)(=O)c2ccc(F)cc2)Oc2ccc(NS(=O)(=O)c3ccc(F)cc3)cc2C1=O	ATXN viability inconclusive, TGFb inhibitor inconclusive
COC(=O)c1sc(N2C(=O)C(O)=C(C(=O)c3ccc(C)o3)C2c2ccco2)nc1C (centres undefined)	ATXN viability inconclusive
CCOc1ccccc1Nc1nc(N)nc(CN2CCCCC2C)n1 (centres undefined)	none
O=C(COc1ccccc1Cl)N1CCc2ccccc21	Nrf2 inh inconclusive
COc1cc(-c2nn3c(-c4cc(-c5ccccc5)n[nH]4)nnc3s2)cc(OC)c1OC	A549 tox inconclusive, Nrf2 inh 21µM (no result: ATXN viability, ATXN2 expr inh)
Nc1ccc(C#Cc2ccc3c(=O)c4ccccc4oc3c2)cc1	Nrf2 inh 10µM (no result: ATXN viability)
CC(C)(C)c1ccc(S(=O)(=O)N2CCC(O)(c3ccc(Cl)cc3)CC2)cc1	ATXN viability inconclusive, TGFb inhibitor 13µM, Nrf2 inh inconclusive (no result: ATXN2 expr inh)
CC(NC(=O)COC(=O)C1CCN(c2ccc(C(F)(F)F)cn2)CC1)c1ccc(F)cc1 (centres undefined)	none (no result: ATXN2 expr inh)
COc1ccc2c(Sc3ccccc3)c(C(=O)N3CCC(C)CC3)[nH]c2c1	ATXN2 expr inh inconclusive, TGFb inhibitor 14µM (no result: ATXN viability)
Cc1ccc(S(=O)(=O)N2CC(O)C2)cc1	none
CCC1=Nc2cc(C(=O)NCCN3CCOCC3)ccc2Sc2ccc(C)cc21	none
CCN(CC(=O)NC(C)(C)C)Cc1nc2c(Br)cc(Br)cc2c(=O)[nH]1	ATXN viability inconclusive, ATXN2 expr inh 17.8µM, TGFb inhibitor inconclusive
COCCNC(=O)c1cc2c(c(-c3cccc(C#Cc4ccc(OC)c(OC)c4)c3)n1)[C@@H](CCO)N(S(=O)C(C)(C)C)C2 (some centres undefined)	ATXN viability inconclusive (no result: A549 tox, Nrf2 inh)
COc1ccc(C(=O)Nc2nc3cc4c(cc3s2)OCCO4)c(OC)c1	Nrf2 inh 21µM (no result: ATXN2 expr inh)
C=C1C=C(C)n2ncc(C(=O)Nc3cccc(C(=O)Nc4cccc(C(F)(F)F)c4)c3)c2N1	none (no result: A549 tox, ATXN viability, ATXN2 expr inh, Nrf2 inh)
Cc1ccccc1S(=O)(=O)NC(=O)C1(C)CCN1C(=O)CCc1ccc(Cl)cc1Cl (centres undefined)	none (no result: A549 tox, Nrf2 inh)
CSCC(=O)NC1CCCN(C2Cc3ccccc3C2)C1 (centres undefined)	HepG2 viability 7.9µM, ATXN viability inconclusive, TGFb inhibitor inconclusive, Nrf2 inh inconclusive
O=C1c2ccccc2-c2onc3ccc(NCc4ccco4)c1c23	A549 tox inconclusive, ATXN viability 14.1µM, ATXN2 expr inh inconclusive
Cc1ccc(OCC(=O)N2CCc3ccccc3C2)cc1	none (no result: ATXN2 expr inh)
CCCC(=O)OCCNc1cc(Sc2nccn2C)c2nonc2c1[N+](=O)[O-]	ATXN2 expr inh 20µM, TGFb inhibitor 15.8µM (no result: ATXN viability)
COC(=O)c1ccc2c(c1)c(-c1ccccc1)c(-c1ccccc1)n2C	A549 tox inconclusive
NC(=O)C1(Nc2ccc(C(=O)O)cc2)CCCC1	none
CCOc1cccc2sc(N(CCN(C)C)C(=O)c3cc4ccccc4cc3OC)nc12	ATXN viability inconclusive, ATXN2 expr inh 20µM, TGFb inhibitor inconclusive
CCN1C/C(=C/c2ccc(OC)c(O)c2)C(=O)/C(=C/c2ccc(OC)c(O)c2)C1	ATXN viability inconclusive, TGFb inhibitor inconclusive (no result: ATXN2 expr inh)
COc1ccc(-c2c(C#N)c(SCC(=O)Nc3ccc(C)cc3)nc(C)c2C(=O)Nc2ccccc2)cc1	ATXN viability inconclusive
O=C(COc1ccc(-c2ccccc2)cc1)Nc1cccnc1	Nrf2 inh 16µM
COc1ccc(C)cc1NC(=O)C(Sc1nnc(Nc2cc(C)ccc2OC)s1)c1ccccc1 (centres undefined)	none
CCOc1ccc(CCNS(=O)(=O)c2c(C)nc3sc(C)cn3c2=O)cc1OCC	Nrf2 inh inconclusive (no result: ATXN viability, ATXN2 expr inh)
Cc1ccc(Nc2c([N+](=O)[O-])c(=O)oc3ccccc23)cc1	A549 tox inconclusive, ATXN2 expr inh inconclusive, Nrf2 inh 18µM
CCc1nc2ccc(C(=O)NCC3CCCCC3)cn2c1N(C)Cc1nccs1	ATXN viability inconclusive (no result: A549 tox, Nrf2 inh)
C=CCN(c1ccccc1)S(=O)(=O)c1cccc(C(=O)N2CC(C)CC(C)C2)c1 (centres undefined)	A549 tox inconclusive, ATXN viability inconclusive, Nrf2 inh 21µM
O=C(CCl)N=c1sccn1Cc1ccc(Cl)cc1Cl	HepG2 viability 12.6µM, ATXN viability inconclusive, TGFb inhibitor inconclusive
N#Cc1ccc(C#Cc2ccc3oc4ccccc4c(=O)c3c2)cc1	none
